{"source": "the supplement of paper PMC11732987", "about": "“Enantioselective OTUD7B fragment discovery through chemoproteomics screening and high-throughput optimisation” (Communications Chemistry, 2025)", "test_in_all_cases": "log2 ratio of Biotin-Ahx-Ub-VS probe labelling (fragment/DMSO); higher = less target engagement (more negative = stronger competition), active = hit call of the paper (q ≤ 0.05, log2 ratio ≤ -1)", "conditions_in_all_cases": "compound concentration: 200 uM; treatment time: 3 h", "key": {"USP19": {"target": "T1, USP19 (UniProt O94966)", "T1 sequence (whole entry)": "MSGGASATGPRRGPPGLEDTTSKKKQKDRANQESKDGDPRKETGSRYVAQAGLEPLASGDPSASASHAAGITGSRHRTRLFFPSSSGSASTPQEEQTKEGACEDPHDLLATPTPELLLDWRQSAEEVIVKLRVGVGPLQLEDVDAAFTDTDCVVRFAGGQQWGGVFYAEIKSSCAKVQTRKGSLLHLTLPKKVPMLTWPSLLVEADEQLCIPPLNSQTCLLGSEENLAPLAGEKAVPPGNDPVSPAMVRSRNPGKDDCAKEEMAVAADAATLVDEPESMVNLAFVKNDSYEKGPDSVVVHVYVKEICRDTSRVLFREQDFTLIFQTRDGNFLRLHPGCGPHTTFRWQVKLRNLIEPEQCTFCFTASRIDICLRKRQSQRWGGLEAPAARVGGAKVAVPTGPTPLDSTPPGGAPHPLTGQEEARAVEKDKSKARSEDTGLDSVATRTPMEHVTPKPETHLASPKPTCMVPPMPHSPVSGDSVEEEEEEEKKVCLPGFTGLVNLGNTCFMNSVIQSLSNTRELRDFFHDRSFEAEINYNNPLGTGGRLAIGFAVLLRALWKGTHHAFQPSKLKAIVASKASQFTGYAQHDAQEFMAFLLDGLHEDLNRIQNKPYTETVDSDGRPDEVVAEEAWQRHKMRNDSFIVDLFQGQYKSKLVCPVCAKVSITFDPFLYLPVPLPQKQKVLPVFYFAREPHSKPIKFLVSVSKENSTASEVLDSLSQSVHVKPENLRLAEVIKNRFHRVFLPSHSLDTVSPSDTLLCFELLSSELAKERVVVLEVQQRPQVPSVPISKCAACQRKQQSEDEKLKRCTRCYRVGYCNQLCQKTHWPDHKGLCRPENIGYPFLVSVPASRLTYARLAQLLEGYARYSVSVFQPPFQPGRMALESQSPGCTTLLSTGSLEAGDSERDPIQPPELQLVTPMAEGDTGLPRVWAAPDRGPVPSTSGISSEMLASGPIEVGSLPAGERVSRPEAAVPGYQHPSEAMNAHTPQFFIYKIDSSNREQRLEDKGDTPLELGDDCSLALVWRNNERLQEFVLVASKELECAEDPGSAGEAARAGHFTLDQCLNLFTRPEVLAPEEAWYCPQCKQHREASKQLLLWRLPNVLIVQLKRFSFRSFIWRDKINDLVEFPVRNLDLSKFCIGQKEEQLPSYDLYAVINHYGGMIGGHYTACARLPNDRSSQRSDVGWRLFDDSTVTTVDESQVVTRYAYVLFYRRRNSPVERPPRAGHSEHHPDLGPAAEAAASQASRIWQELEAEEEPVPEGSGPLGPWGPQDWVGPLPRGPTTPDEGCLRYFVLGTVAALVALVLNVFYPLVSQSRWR", "in_short": "(§1)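 Using Biotin-Ahx-Ub-VS at 0.5 µM final for 1 h, DUBs were labelled in HEK293T lysate (495 µg per sample) that had first been treated in triplicate with fragment at 200 µM or vehicle for 3 h. NeutrAvidin enrichment, LysC and trypsin digestion and diaPASEF LC-MS/MS followed. Spectronaut label-free quantities were global-median-normalised. Values are average log2 fragment/vehicle ratios by unpaired t-test, using proteins with ≥2 unique peptides.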"}, "USP22": {"target": "T2, USP22 (UniProt Q9UPT9)", "T2 sequence (whole entry)": "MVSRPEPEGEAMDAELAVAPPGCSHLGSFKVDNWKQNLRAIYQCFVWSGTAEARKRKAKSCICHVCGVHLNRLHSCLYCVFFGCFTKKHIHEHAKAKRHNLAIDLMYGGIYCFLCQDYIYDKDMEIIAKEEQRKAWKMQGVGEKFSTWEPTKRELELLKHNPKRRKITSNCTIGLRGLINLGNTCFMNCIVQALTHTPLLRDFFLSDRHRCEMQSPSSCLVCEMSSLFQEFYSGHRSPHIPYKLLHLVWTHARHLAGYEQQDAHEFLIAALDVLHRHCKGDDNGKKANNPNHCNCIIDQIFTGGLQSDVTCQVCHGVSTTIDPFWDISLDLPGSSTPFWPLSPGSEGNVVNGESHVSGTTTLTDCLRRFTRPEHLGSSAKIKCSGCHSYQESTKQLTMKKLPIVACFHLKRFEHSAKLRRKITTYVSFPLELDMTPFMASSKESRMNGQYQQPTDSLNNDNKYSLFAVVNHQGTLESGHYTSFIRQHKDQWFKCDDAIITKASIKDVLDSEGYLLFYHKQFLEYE", "in_short": "as §1"}, "USP24": {"target": "USP24 (UniProt Q9UPU5)", "sequence (Q9UPU5 whole entry)": "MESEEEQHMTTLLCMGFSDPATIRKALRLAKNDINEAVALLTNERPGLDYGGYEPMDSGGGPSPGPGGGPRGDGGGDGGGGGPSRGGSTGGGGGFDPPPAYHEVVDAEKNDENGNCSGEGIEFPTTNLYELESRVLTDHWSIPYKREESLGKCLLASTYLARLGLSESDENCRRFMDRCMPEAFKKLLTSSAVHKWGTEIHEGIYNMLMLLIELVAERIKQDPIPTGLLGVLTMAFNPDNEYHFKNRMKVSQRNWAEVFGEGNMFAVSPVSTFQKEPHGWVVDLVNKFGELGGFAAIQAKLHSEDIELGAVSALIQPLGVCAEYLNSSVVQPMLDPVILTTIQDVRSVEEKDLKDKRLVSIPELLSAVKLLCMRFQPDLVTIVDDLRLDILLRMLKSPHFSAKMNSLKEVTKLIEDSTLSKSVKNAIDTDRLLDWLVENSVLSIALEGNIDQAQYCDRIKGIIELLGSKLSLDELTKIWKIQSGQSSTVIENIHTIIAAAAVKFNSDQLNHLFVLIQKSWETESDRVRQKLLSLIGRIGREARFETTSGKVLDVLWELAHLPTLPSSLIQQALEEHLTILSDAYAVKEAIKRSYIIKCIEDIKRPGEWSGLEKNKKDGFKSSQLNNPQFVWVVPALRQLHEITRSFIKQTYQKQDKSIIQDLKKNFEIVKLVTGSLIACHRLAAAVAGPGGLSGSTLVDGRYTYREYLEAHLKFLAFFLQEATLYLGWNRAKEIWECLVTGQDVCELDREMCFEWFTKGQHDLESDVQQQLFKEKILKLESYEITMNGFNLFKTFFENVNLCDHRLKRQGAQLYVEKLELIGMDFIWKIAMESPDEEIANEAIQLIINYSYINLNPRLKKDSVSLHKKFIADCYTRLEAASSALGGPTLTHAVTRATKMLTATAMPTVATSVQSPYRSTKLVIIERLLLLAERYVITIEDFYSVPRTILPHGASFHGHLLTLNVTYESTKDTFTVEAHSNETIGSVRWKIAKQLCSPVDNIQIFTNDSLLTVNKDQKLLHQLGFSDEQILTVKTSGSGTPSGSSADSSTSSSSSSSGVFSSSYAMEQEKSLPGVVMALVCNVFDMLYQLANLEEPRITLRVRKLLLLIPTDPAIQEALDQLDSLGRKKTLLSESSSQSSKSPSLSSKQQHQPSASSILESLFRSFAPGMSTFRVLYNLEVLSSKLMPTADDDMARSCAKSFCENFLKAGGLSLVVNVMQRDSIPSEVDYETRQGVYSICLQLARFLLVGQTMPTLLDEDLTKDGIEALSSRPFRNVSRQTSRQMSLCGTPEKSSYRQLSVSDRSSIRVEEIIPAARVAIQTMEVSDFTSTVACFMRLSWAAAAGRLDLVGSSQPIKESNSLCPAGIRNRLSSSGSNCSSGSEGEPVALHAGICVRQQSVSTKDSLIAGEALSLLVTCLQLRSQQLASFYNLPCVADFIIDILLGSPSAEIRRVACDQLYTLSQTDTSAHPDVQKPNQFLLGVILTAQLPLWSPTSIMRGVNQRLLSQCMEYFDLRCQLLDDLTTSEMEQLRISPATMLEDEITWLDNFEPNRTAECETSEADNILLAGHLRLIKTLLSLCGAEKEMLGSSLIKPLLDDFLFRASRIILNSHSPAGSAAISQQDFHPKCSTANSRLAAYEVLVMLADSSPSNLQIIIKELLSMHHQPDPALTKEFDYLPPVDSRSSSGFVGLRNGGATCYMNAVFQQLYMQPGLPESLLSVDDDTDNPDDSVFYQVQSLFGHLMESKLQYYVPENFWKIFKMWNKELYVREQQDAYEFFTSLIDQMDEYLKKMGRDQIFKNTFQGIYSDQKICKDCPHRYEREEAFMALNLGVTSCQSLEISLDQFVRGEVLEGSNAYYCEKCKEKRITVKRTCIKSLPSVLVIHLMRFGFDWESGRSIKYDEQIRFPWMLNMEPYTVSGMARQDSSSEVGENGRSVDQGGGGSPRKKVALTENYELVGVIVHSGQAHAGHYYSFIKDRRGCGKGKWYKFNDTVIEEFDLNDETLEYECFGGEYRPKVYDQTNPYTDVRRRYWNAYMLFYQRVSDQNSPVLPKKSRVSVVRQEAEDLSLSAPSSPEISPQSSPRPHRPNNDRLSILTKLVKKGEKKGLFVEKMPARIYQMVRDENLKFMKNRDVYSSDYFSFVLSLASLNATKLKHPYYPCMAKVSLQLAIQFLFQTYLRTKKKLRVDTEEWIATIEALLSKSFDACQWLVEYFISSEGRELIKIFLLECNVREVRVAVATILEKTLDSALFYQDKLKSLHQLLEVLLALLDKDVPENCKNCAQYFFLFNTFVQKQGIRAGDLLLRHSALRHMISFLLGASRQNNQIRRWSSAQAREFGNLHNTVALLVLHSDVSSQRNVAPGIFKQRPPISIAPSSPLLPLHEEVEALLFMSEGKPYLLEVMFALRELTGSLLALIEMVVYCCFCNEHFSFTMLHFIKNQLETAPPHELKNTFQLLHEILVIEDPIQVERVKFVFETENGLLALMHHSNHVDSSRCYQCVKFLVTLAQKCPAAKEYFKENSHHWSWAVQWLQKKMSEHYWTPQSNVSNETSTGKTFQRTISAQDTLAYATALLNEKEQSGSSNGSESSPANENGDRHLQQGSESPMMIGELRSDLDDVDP", "in_short": "as §1"}, "USP25": {"target": "T3, USP25 (UniProt Q9UHP3)", "T3 sequence (whole entry)": "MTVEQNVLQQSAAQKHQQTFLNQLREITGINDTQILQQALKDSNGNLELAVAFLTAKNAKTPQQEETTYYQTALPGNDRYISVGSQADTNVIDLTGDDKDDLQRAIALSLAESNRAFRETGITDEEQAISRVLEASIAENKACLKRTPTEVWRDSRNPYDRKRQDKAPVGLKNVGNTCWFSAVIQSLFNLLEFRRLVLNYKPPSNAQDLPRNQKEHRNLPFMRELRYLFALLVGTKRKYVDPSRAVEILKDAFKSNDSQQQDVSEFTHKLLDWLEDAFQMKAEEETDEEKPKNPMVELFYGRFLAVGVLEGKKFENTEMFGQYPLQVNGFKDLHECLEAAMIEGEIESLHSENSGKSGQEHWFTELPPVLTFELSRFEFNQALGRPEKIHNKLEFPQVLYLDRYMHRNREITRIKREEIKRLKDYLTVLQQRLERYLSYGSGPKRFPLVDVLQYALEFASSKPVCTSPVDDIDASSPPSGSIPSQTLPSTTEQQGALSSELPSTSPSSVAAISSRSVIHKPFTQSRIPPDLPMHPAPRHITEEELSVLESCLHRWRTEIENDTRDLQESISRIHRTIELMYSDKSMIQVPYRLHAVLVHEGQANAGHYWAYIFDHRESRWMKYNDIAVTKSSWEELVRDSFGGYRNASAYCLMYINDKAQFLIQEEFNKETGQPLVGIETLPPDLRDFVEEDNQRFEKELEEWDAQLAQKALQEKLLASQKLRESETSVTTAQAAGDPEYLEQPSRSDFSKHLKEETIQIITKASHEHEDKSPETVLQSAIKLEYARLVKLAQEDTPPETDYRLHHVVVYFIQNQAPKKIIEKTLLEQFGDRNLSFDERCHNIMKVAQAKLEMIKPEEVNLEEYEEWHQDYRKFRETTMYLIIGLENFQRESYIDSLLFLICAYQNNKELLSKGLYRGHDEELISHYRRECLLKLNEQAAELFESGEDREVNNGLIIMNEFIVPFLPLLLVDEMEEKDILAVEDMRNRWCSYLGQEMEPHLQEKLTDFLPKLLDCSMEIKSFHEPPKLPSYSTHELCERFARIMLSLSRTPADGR", "in_short": "as §1"}, "USP28": {"target": "T4, USP28 (UniProt Q96RU2)", "T4 sequence (whole entry)": "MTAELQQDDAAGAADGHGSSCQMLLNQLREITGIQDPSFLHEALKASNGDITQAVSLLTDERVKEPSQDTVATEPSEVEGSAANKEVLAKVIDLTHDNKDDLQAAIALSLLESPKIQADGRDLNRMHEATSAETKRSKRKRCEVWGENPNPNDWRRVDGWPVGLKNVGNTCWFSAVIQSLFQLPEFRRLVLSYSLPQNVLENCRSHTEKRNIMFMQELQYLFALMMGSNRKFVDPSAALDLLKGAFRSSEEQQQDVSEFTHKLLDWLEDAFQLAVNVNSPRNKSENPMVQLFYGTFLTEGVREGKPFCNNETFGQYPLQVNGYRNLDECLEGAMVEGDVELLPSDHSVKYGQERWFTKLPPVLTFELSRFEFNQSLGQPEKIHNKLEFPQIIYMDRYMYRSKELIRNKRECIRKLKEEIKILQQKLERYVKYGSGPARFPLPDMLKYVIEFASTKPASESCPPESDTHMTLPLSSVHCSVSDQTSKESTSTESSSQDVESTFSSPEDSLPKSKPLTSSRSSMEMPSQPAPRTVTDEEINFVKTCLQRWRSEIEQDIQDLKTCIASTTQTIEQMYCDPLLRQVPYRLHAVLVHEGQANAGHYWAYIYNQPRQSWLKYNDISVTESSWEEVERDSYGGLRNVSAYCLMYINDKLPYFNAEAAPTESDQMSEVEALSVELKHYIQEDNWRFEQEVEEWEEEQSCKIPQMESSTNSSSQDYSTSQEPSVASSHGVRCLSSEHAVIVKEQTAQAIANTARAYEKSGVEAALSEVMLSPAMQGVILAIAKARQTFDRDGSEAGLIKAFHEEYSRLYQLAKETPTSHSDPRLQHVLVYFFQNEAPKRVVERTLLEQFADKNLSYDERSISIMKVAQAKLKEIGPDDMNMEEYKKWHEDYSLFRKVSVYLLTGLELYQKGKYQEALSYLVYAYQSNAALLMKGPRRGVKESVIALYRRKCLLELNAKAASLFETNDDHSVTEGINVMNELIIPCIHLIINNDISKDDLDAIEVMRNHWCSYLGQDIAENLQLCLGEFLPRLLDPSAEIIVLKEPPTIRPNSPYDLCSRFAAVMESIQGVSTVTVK", "in_short": "as §1"}}, "note": "A number with no mark means an inactive call.", "data": [{"smiles": "Cc1cc(NC(=O)CCl)n(-c2ccccc2)n1", "values": [{"measurement": "log2 ratio of Biotin-Ahx-Ub-VS probe labelling", "setting": "USP19", "result": -0.106}, {"measurement": "log2 ratio of Biotin-Ahx-Ub-VS probe labelling", "setting": "USP22", "result": 0.086}, {"measurement": "log2 ratio of Biotin-Ahx-Ub-VS probe labelling", "setting": "USP24", "result": -0.201}, {"measurement": "log2 ratio of Biotin-Ahx-Ub-VS probe labelling", "setting": "USP25", "result": -0.721}, {"measurement": "log2 ratio of Biotin-Ahx-Ub-VS probe labelling", "setting": "USP28", "result": "-1.03 (active)"}]}]}
